Source: PubChem BioAssay AID2326 (National Center for Advancing Translational Sciences (NCATS), 2010)
Screen size: about 270,000 compounds; about 1,100 (0.41%) were called active. Roughly 3% stayed inconclusive and do not appear here. This is one part of a sample in which actives are shown more often than they occur. Unmarked numbers belong to inactive results. The call rests on the fitted dose curve.

Test: qHTS Assay for Inhibitors of Influenza NS1 Protein Function; further: actives are rising curves; nearly all actives have a fitted effect of over 50% in size
Conditions: series mostly up to 46.1 µM; activity, positive = more growth: at the top concentration
Source text: NIH Chemical Genomics Center [NCGC]
NIH Molecular Libraries Probe Centers Network [MLPCN]
Assay Submitter (PI): Daniel Engel
Influenza is a world-wide public health problem and emerging forms of the virus have the potential to cause a pandemic of equal or greater magnitude to the outbreaks recorded in 1918, 1957 or 1968. Vaccine development is proceeding and there also exist two classes of anti-influenza compounds. However these therapeutic modalities are neither fully effective nor widely enough available to fulfill global needs. In addition their potential usefulness against newly emergent strains is not known. Efforts are needed to develop novel agents against influenza virus, including broad-spectrum agents. Identification of small molecules that inhibit NS1 function either directly or by interfering with specific cellular pathways may be a key to increasing our defense against the virus.
We have miniaturized and optimized a cell based assay in which NS1 from influenza A is expressed in the budding yeast S. cerevisiae. NS1 is a multi-functional protein that counters the host innate immune response and facilitates viral versus cellular gene expression. Expression of NS1 causes a pronounced slow growth phenotype in yeast due to its intrinsic molecular activities. Small molecules that suppress the slow growth phenotype can be identified by a straightforward growth recovery assay using optical density (OD) as the measurement. The same yeast strain not expressing NS1 was used as positive control in the yeast growth recovery assay.
The yeast S. cerevisiae control and NS1 expressing cells were kindly supplied by laboratory of Dr. Daniel Engel, University of Virginia. Yeast starter cultures were stored in single use aliquots at -80C.
1. Yeast culture medium per liter: 1.2 g Yeast Nitrogen Base (w/out amino acids and Ammonium Sulphate), 5.0g Ammonium Sulphate, 0.77g -URA DO (drop-out) Supplement, adjust pH to 6.0. Adjust to 2% glucose prior to inoculating with yeast.
2. Yeast assay medium: 1.2 g Yeast Nitrogen Base (w/out amino acids and Ammonium Sulphate), 5.0g Ammonium Sulphate, 0.77g -URA DO (drop-out) Supplement, adjust pH to 6.0. Adjust to 2% D-galactose prior to inoculating with yeast.
1. Inoculate 100 mls of yeast culture medium with 1 ml of frozen yeast aliquote. Incubate overnight at 30C, 250RPM.
2. Harvest overnight culture at 4000 RPM and wash pellet with 15 mls H2O 3x.
3. Re-suspend washed pellet in 10 mls of yeast assay medium.
4. Prepare a 1:100 dilution of re-suspended culture in yeast assay medium.
5. Dispense 3.5 ul per well of reagents in step 4 in columns 2-48 in a black clear bottom 1536 well plate.
6. Dispense 3.5 ul per well of yeast assay medium in column 1 only.
7. Transfer 23 nl of compound per well.
8. Dispense 3.5 ul per well of yeast assay medium in columns 1-48.
9. Read plate using Viewlux protocol for optical density 600 (OD600) using excitation filter 600nm.
Potency means the concentration at half of the fitted maximal effect.

SMILES	activity, positive = more growth	Potency
CC(C(=O)NC1CCCCC1)N1C(=O)c2cccc3cccc1c23 (stereo not drawn)	4.31%	
O=C1/C(=C/c2ccc(F)cc2)SC(=S)N1CCCC(=O)N1CCCCC1CCO (stereo not drawn)	-51.5%	
CSCc1nnc(NC(=O)c2ccc(S(=O)(=O)N3CCCCC3C)cc2)o1 (stereo not drawn)	-18.6%	
CN(Cc1cnccn1)C(=O)c1cc(COc2cccc(C(F)(F)F)c2)on1	-12.1%	
Cc1cc(Br)ccc1NC(=S)NC1CCCC1	-89.5%	
COc1ccc(CN(C)C(=O)Cc2c[nH]c3ccccc23)c(OC)c1OC	-6.55%	
O=C(/C=C/c1ccc(Cl)c([N+](=O)[O-])c1)c1ccc(O)cc1	-3.76%	
COc1ccc(-c2nc(CS(=O)CC(=O)NCc3ccccc3)c(C)o2)cc1OC (stereo not drawn)	2.37%	
O=C(NC(=S)Nc1ccc(Cl)cc1Cl)C1CC1	-10.3%	
FC(F)(F)C1CCCN(c2nsc3ccccc23)C1 (stereo not drawn)	-121%	
Cc1ccc(-n2c(SCC(=O)NCCC3=CCCCC3)nc3n[nH]c(C)c3c2=N)cc1Cl	-0.553%	
Cc1ccc(O)c(CNc2nc3ccccc3[nH]2)c1	15.3%	
Cc1nc(N2CCOCC2)sc1C(=O)NN	5.54%	
C=CCn1c(C23CC4CC(CC(C4)C2)C3)n[nH]c1=S	20.4%	
Cc1nc(-c2ccc(Cl)cc2)sc1C(=O)NN		3.55 µM (active)
O=S(=O)(c1ccc(OCC(O)CN2CCN(c3ccccc3Cl)CC2)cc1)N1CCOCC1 (stereo not drawn)		1.26 µM (active)
Cc1ccccc1C(=O)N1CCC(C(=O)Oc2ccc(C#N)cc2)CC1	-1.02%	
COc1ccc(Nc2ncnc3ccc(Br)cc23)c(OC)c1	-47.8%	
Cc1ccc(N(Cc2cc(=O)[nH]c3ccccc23)C(=O)CCl)cc1	2.46%	
O=c1cc(O)nc(SCc2ccccc2Cl)[nH]1		5.01 µM (active)
COc1ccc(C(=O)CSc2nnc(-c3ccco3)o2)cc1	-3.53%	
COc1ccc(/C=C2\SC(=O)N(CCC(=O)NC3CCS(=O)(=O)C3)C2=O)cc1 (stereo not drawn)	-18.3%	
CSc1nnc(NC(=O)c2nc(S(=O)(=O)Cc3ccc(C)cc3)ncc2Cl)s1	9.05%	
O=C(Nc1nnc(C2CC2)s1)c1cc(Cl)sc1Cl	-23.7%	
Cc1ccc(Cn2c(C)nc3c(c2=O)c2nc4ccccc4nc2n3Cc2ccco2)cc1		4.47 µM (active)
COCCCNC(=S)N1CCN(c2nc(-c3cccc(OC)c3)cs2)CC1	2.39%	
CC(=O)Nc1ccc(OCC(O)CN2CCN(c3ccccc3Cl)CC2)cc1 (stereo not drawn)	-6.58%	

SMILES	activity, positive = more growth	Potency
CC(=O)Nc1ccc(S(=O)(=O)Nc2cc(C)cn(Cc3ccc(C)cc3)c2=O)cc1	-9.21%	
NS(=O)(=O)c1cccc(NC(=O)CSc2nc3ccccc3n2-c2ccccc2)c1	15.1%	
COc1ccc(-c2nc(CS(=O)CC(=O)NCc3ccccn3)c(C)o2)cc1 (stereo not drawn)		14.1 µM (active)
O=C(NCCCc1ccccc1)C(=O)c1c[nH]c2ccccc12	-5.78%	
CC(CN1CCOCC1)OC(=O)c1ccc(C(C)(C)C)cc1 (stereo not drawn)	-23.1%	
CCCCNC(=O)N(O)C1N(/N=C/c2ccccc2O)C(=S)SC1(C)C (stereo not drawn)	-46%	
COC(=O)[C@H](C)[C@H]1C[C@]1(C)[C@H](NC(=O)OCc1ccccc1)c1ccccc1	-66.8%	
O=c1[nH]c(N2CCOCC2)nc2ccccc12	24.1%	
O=[N+]([O-])c1ccc(O)c(/C=N/Nc2ccccc2[N+](=O)[O-])c1	-3.57%	
COc1ccc(NC(=O)CSc2nc3ccccc3c(=O)n2C)cc1	2.09%	
Cc1ccc(NS(=O)(=O)c2ccc3c(c2)n(C)c(=O)c(=O)n3C)c(C)c1	3.06%	
COc1cc2c(cc1NC(=O)CN1CCN(S(=O)(=O)c3ccc(F)cc3)CC1)oc1ccccc12		5.62 µM (active)
COc1cccc(OC)c1C(=O)Nc1nnc(C(C)C)s1		3.98 µM (active)
Cc1cc2cc(CNC(=O)c3cccs3)ccc2[nH]1		7.08 µM (active)
Cc1ccc(CSc2nc(-c3ccccc3)c(C#N)c(=O)[nH]2)cc1	2.5%	
COc1ccc(C(=O)CC(=O)c2ccc(C)cc2)c(O)c1	-8.33%	
CC1CCN(C2=NC(=O)/C(=C/c3ccc(O)cc3)S2)CC1	15%	
O=C(/C=C/c1ccco1)NC(=S)Nc1ccccc1Br	13.4%	
CCC1CCCCN1CCCNC(=O)Cn1nc(-c2ccccc2)ccc1=O (stereo not drawn)	-10.3%	
CCC(=O)Nc1ccc(-c2ccc(N3CCCCC3)nn2)cc1	-6.81%	
COc1ccc(C2CC(c3cccs3)=NN2C(=O)CCC(=O)O)cc1OC (stereo not drawn)	19.5%	
O=C(/C=C/c1ccco1)NC(=S)N1CCCCC1	4.86%	
O=C(Nc1ccc(N2CCN(C(=O)c3ccccc3)CC2)c(Cl)c1)c1cccnc1	-2.87%	
CC(C)c1ccc(OCC(=O)N2CCN(C)CC2)c(Br)c1	-5.71%	
CCOc1ccc(Nc2nc(Cl)nc(N3CCN(c4ccc(OC)cc4)CC3)n2)cc1		10 µM (active)
Cn1c(=O)c(=O)n(C)c2cc(S(=O)(=O)CCC(=O)N3CCCCC3)ccc21	6.48%	
